Source: the supplement of paper PMC10849652
The full data set covers some 7,900 targets. This sample favours those with a hit. About 0.6% of all pairs of compound and target were hits.

How the values were obtained:
Assay in all cases: log2 fold change, soluble protein after heating vs DMSO (PISA); higher = thermal stabilisation; K562 cells, 10 uM, 30 min; active = over 0.2 and 3.5 SD of the protein, either way, in both replicates (recomputed)
[1] = compound: CN1CCN(CCOc2cc(OC3CCOCC3)c3c(Nc4c(Cl)ccc5c4OCO5)ncnc3c2)CC1 [saracatinib]
Outline: (§1)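 Aliquots of K562 cells (2×10^6 cells/mL) treated with 10 μM compound for 30 min were heated for 3 min over 48°C-58°C. After pooling and extraction in PBS with 0.5% NP-40 at 4°C, soluble protein from a 21,000xg, 90 min spin was quantified by TMTpro 16plex LC-MS/MS with channel sums equalised. Thermal stability is expressed against control samples, from duplicates, as a log2 fold change.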

[2] = compound: CN1CCN(c2nc(C3=C(c4c[nH]c5ccccc45)C(=O)NC3=O)c3ccccc3n2)CC1 [sotrastaurin]
Outline: as §1

[3] = compound: CN1CC[C@H](c2c(O)cc(O)c3c(=O)cc(-c4ccccc4Cl)oc23)[C@H](O)C1 [alvocidib]
Outline: as §1

[4] = compound: CN1CCc2c(c3ccccc3n2Cc2ccc(C(=O)NO)cc2)C1 [Tubastatin A]
Outline: as §1

[5] = compound: CNC(=O)C1=CC=CC=C1NC2=NC(=NC=C2Cl)NC3=C(C=C(C=C3)N4CCOCC4)OC
Outline: as §1

[6] = compound: CNC(=O)c1ccc(Nc2ncc(C(F)(F)F)c(NCc3nccnc3N(C)S(C)(=O)=O)n2)cc1 [defactinib]
Outline: as §1

[7] = compound: CNCc1ccc(-c2[nH]c3cc(F)cc4c3c2CCNC4=O)cc1 [rucaparib]
Outline: as §1

[8] = compound: CNc1nc(-c2ccc3c(N)n[nH]c3c2)cc(N2C[C@@H](C(=O)NC3CCCCC3)CC[C@H]2C)n1
Outline: as §1

[9] = compound: COC(=O)N[C@@H](C)CNc1nccc(-c2cn(C(C)C)nc2-c2cc(Cl)cc(NS(C)(=O)=O)c2F)n1 [encorafenib]
Outline: as §1

[10] = compound: COC(=O)[C@H](CCSC)NC(=O)C1=C(C=C(C=C1)NC[C@H](CS)N)C2=CC=CC=C2
Outline: as §1

[11] = compound: COC1=CC=C(C=C1)CN2C=CC3=C2C=C(C=C3)C(=O)NO
Outline: as §1

[12] = compound: CON(C)C(=O)N1N=C(c2cc(F)ccc2F)S[C@@]1(CCCN)c1ccccc1 [filanesib]
Outline: as §1

[13] = compound: CO[C@H]1C[C@@H]2CC[C@@H](C)[C@@](O)(O2)C(=O)C(=O)N2CCCC[C@H]2C(=O)O[C@H]([C@H](C)C[C@@H]2CC[C@H](n3cnnn3)[C@H](OC)C2)CC(=O)[C@H](C)/C=C(\C)[C@@H](O)[C@@H](OC)C(=O)[C@H](C)C[C@H](C)/C=C/C=C/C=C/1C [zotarolimus]
Outline: as §1

[14] = compound: COc1cc(C(=O)O)ccc1NC(=O)[C@@H]1N[C@@H](CC(C)(C)C)[C@](C#N)(c2ccc(Cl)cc2F)[C@H]1c1cccc(Cl)c1F [idasanutlin]
Outline: as §1

[15] = compound: COc1cc(Nc2ncc3c(n2)-c2ccc(Cl)cc2C(c2c(F)cccc2OC)=NC3)ccc1C(=O)O [alisertib]
Outline: as §1

[16] = compound: COc1cc2nc(-c3cc(F)ccc3O)nc(N[C@@H]3CNC[C@H]3C(C)(C)O)c2cc1OC
Outline: as §1

[17] = compound: COc1cc2ncnc(Nc3ccc(F)c(Cl)c3)c2cc1OCCCN1CCOCC1 [gefitinib]
Outline: as §1

[18] = compound: COc1cccc2cc(-c3nc([C@H]4CC[C@H](C(=O)O)CC4)n4ncnc(N)c34)[nH]c12
Outline: as §1

[19] = compound: CS(=O)(=O)CCNCc1ccc(-c2ccc3ncnc(Nc4ccc(OCc5cccc(F)c5)c(Cl)c4)c3c2)o1 [lapatinib]
Outline: as §1

[20] = compound: CS(=O)(=O)N1CCN(Cc2cc3nc(-c4cccc5[nH]ncc45)nc(N4CCOCC4)c3s2)CC1 [pictilisib]
Outline: as §1

Measured: log2 fold change

PRKCB isoform 2 (UniProt P05771)
Sequence of UniProt P05771 (P05771 whole entry, looked up): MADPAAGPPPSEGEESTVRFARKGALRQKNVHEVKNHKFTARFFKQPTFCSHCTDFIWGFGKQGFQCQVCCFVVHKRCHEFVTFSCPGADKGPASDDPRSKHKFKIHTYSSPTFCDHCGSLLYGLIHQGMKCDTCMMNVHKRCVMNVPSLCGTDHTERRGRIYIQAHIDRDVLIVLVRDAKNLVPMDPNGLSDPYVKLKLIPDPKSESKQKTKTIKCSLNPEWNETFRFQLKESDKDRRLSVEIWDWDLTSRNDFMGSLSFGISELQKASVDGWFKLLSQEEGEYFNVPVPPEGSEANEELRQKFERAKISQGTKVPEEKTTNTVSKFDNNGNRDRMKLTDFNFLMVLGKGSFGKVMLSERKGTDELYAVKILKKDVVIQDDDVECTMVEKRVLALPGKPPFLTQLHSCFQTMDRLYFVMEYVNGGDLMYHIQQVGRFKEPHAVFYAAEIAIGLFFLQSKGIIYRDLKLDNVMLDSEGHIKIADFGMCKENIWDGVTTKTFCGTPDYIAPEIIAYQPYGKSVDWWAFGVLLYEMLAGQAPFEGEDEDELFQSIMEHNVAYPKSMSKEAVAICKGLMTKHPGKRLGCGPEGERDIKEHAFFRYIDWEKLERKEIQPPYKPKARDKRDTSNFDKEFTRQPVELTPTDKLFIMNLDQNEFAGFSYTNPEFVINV
inactive: [1] -0.006 | [3] -0.014 | [4] -0.004 | [5] 0.012 | [6] -0.03 | [7] 0.001 | [8] -0.03 | [9] 0.031 | [10] -0.001 | [11] -0.011 | [12] -0.022 | [13] 0.046 | [14] -0.028 | [15] -0.051 | [16] 0.035 | [17] 0.001 | [18] -0.036 | [19] -0.008 | [20] 0.035
active: [2] -0.343

PSMD2 (UniProt Q13200)
Sequence of UniProt Q13200 (Q13200 whole entry, looked up): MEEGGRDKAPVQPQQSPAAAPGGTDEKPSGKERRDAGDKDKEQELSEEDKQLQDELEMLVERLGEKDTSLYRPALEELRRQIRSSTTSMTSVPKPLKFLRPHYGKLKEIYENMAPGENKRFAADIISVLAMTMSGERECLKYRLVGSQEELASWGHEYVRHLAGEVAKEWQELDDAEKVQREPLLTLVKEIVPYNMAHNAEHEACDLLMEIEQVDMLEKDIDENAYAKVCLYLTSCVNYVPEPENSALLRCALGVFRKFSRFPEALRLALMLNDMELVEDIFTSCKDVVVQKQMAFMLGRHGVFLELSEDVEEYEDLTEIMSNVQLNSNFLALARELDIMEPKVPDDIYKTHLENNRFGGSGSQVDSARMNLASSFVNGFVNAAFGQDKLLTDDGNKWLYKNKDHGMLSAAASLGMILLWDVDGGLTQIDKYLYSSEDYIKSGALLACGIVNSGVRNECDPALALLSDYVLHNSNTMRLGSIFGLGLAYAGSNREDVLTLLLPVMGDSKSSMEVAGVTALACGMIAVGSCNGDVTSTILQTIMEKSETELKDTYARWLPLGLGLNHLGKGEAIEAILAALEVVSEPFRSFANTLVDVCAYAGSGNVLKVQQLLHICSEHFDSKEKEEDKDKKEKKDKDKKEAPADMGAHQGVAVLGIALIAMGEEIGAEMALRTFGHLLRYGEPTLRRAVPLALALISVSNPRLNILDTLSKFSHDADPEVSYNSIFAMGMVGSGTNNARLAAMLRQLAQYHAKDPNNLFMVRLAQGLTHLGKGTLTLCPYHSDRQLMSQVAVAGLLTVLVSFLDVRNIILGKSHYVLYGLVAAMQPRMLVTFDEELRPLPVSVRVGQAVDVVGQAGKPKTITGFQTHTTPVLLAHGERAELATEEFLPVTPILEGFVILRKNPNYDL
inactive: [1] -0.047 | [2] -0.029 | [3] 0.048 | [4] -0.014 | [5] -0.033 | [6] 0.061 | [7] 0.035 | [8] 0.01 | [9] 0.051 | [10] 0.012 | [11] -0.036 | [12] 0.051 | [13] -0.015 | [14] 0.039 | [15] -0.089 | [16] -0.071 | [17] -0.043 | [18] -0.053 | [19] 0.077 | [20] -0.059

PLD3 (UniProt Q8IV08)
inactive: [1] 0.034 | [2] 0.013 | [3] -0.024 | [4] 0.004 | [5] 0.016 | [6] -0.005 | [7] -0.094 | [8] -0.037 | [9] 0.007 | [10] 0.009 | [11] -0.027 | [12] -0.131 | [13] -0.006 | [14] 0.001 | [15] -0.139 | [16] 0.019 | [17] 0.008 | [18] 0.027 | [19] -0.025 | [20] 0.045

PTGR2 (UniProt Q8N8N7)
inactive: [1] 0.021 | [2] 0.009 | [3] 0.015 | [4] 0.046 | [5] -0.052 | [6] -0.025 | [7] 0.007 | [8] 0.136 | [9] -0.107 | [10] -0.043 | [11] -0.13 | [12] -0.155 | [13] 0.195 | [14] 0.122 | [15] -0.03 | [16] -0.04 | [17] 0.035 | [18] 0 | [19] 0.125 | [20] 0.313

PELP1 (UniProt Q8IZL8)
inactive: [1] -0.002 | [2] -0.007 | [3] -0.066 | [4] -0.021 | [5] -0.027 | [6] -0.082 | [7] -0.054 | [8] -0.069 | [9] -0.012 | [10] 0.004 | [11] -0.096 | [12] -0.022 | [13] 0.012 | [14] 0.012 | [15] -0.045 | [16] -0.033 | [17] -0.002 | [18] 0.042 | [19] 0.031 | [20] -0.074

PTGES3 (UniProt Q15185)
Sequence of UniProt Q15185 (Q15185 whole entry, looked up): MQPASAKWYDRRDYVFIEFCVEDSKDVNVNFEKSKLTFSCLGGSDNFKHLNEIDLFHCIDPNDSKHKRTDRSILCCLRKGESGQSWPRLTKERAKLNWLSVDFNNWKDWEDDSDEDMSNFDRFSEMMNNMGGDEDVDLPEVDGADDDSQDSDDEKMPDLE
inactive: [1] -0.023 | [2] -0.057 | [3] -0.215 | [4] 0.023 | [5] 0.088 | [6] -0.205 | [7] -0.059 | [8] 0.034 | [9] 0.032 | [10] -0.068 | [11] 0.23 | [12] -0.091 | [13] 0.055 | [14] 0.004 | [15] 0.016 | [16] -0.044 | [17] 0.044 | [18] -0.038 | [19] 0.007 | [20] 0.027

PDLIM7 (UniProt Q9NR12)
Sequence of UniProt Q9NR12 (Q9NR12 whole entry, looked up): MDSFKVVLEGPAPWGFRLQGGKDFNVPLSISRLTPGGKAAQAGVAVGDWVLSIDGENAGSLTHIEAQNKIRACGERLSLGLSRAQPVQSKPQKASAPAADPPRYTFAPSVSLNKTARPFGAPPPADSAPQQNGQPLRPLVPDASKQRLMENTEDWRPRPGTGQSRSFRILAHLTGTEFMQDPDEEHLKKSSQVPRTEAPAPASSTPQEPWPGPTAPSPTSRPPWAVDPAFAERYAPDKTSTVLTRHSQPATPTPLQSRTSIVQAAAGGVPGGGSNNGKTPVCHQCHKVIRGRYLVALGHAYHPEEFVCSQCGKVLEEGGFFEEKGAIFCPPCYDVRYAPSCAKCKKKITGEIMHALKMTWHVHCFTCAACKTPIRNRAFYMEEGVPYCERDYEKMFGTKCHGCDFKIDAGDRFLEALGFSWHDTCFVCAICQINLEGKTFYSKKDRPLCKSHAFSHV
inactive: [1] 0.002 | [2] 0.016 | [3] -0.032 | [4] -0.022 | [5] -0.014 | [6] -0.083 | [7] 0.002 | [8] -0.013 | [9] 0.021 | [10] -0.021 | [11] 0.055 | [12] 0.014 | [13] 0.014 | [14] -0.042 | [15] -0.06 | [16] 0.03 | [17] -0.104 | [18] 0.012 | [19] 0.012 | [20] -0.046

PPP1R14A (UniProt Q96A00)
Sequence of UniProt Q96A00 (Q96A00 whole entry, looked up): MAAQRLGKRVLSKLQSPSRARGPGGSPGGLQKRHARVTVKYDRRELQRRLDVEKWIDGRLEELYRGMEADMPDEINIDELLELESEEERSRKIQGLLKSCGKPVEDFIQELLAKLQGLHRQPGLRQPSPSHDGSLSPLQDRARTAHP
inactive: [1] -0.048 | [2] -0.027 | [3] 0.025 | [4] 0 | [5] -0.021 | [6] -0.012 | [7] -0.023 | [8] -0.015 | [9] -0.025 | [10] -0.004 | [11] 0.016 | [12] 0.031 | [13] -0.028 | [14] -0.013 | [15] -0.041 | [16] 0.039 | [17] 0.012 | [18] -0.079 | [19] -0.057 | [20] 0.017

PRKACA (UniProt P17612)
inactive: [1] 0.002 | [2] -0.117 | [3] -0.012 | [4] 0.054 | [5] -0.104 | [6] -0.015 | [7] 0.061 | [8] 0.077 | [9] 0.01 | [10] 0.072 | [11] 0.05 | [12] -0.076 | [13] -0.034 | [14] 0.006 | [15] -0.078 | [16] 0.088 | [17] -0.004 | [18] 0.028 | [19] 0.025 | [20] 0.068

PRKCA (UniProt P17252)
active: [2] -0.502
inactive: [1] -0.174 | [3] -0.017 | [4] 0.018 | [5] 0.026 | [6] -0.006 | [7] 0.039 | [8] 0.308 | [9] -0.038 | [10] 0.005 | [11] -0.005 | [12] -0.066 | [13] 0.008 | [14] 0.01 | [15] -0.019 | [16] 0.057 | [17] -0.002 | [18] 0.017 | [19] -0.027 | [20] 0.055

POLR3K (UniProt Q9Y2Y1)
inactive: [1] 0.052 | [2] -0.049 | [3] 0.038 | [4] 0.044 | [5] -0.035 | [6] -0.086 | [7] 0.089 | [8] -0.098 | [9] -0.019 | [10] 0.015 | [11] -0.078 | [12] -0.03 | [13] -0.063 | [14] 0.006 | [15] -0.156 | [16] 0.01 | [17] -0.023 | [18] 0.044 | [19] 0.057 | [20] -0.04

PDCD4 (UniProt Q53EL6)
Sequence of UniProt Q53EL6 (Q53EL6 whole entry, looked up): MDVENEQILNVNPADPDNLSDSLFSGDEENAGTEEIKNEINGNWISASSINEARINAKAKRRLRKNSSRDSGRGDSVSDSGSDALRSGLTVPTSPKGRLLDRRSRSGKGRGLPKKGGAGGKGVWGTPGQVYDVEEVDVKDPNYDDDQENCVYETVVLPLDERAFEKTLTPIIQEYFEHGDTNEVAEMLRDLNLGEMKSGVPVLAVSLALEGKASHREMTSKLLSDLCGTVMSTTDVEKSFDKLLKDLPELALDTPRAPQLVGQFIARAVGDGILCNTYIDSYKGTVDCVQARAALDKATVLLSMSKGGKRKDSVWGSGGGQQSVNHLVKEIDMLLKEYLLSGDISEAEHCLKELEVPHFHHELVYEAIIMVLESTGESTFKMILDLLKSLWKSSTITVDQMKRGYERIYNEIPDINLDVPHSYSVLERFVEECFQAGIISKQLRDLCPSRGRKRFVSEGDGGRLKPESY
inactive: [1] -0.008 | [2] 0.138 | [3] -0.113 | [4] 0 | [5] 0.177 | [6] -0.243 | [7] -0.113 | [8] 0.114 | [9] 0.073 | [10] -0.097 | [11] 0.055 | [12] -0.153 | [13] 0.251 | [14] -0.161 | [15] -0.025 | [16] 0.018 | [17] 0.057 | [18] 0.16 | [19] 0.032 | [20] 0.083

POMP (UniProt Q9Y244)
Sequence of UniProt Q9Y244 (Q9Y244 whole entry, looked up): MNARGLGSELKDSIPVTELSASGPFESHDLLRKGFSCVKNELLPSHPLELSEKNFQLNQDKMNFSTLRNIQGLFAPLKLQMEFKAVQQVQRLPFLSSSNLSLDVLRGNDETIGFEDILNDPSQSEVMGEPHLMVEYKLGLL
inactive: [1] 0.075 | [2] 0.035 | [3] 0.046 | [4] -0.067 | [5] -0.035 | [6] -0.014 | [7] -0.013 | [8] -0.114 | [9] -0.071 | [10] 0.136 | [11] 0.175 | [12] 0.082 | [13] 0.012 | [14] 0.115 | [15] -0.153 | [16] -0.016 | [17] 0.076 | [18] -0.03 | [19] -0.022 | [20] 0.031

PHAX (UniProt Q9H814)
Sequence of UniProt Q9H814 (Q9H814 whole entry, looked up): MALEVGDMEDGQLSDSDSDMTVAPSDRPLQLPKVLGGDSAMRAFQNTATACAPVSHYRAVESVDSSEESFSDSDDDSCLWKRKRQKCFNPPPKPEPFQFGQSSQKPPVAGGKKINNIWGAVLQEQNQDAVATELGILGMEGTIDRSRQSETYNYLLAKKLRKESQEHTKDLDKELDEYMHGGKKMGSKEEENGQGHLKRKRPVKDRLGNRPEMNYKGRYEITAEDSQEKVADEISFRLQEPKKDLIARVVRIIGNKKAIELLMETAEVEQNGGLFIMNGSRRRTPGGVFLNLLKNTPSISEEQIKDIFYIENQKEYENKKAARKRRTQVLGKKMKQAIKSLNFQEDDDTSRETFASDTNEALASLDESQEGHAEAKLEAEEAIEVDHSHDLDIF
inactive: [1] 0.013 | [2] 0.001 | [3] -0.15 | [4] 0.003 | [5] -0.028 | [6] -0.138 | [7] -0.031 | [8] -0.037 | [9] -0.034 | [10] 0.037 | [11] -0.01 | [12] 0.045 | [13] 0.004 | [14] 0.018 | [15] -0.057 | [16] -0.09 | [17] 0.007 | [18] 0.032 | [19] 0.039 | [20] 0.002

PRKAR1A (UniProt P10644)
Sequence of UniProt P10644 (P10644 whole entry, looked up): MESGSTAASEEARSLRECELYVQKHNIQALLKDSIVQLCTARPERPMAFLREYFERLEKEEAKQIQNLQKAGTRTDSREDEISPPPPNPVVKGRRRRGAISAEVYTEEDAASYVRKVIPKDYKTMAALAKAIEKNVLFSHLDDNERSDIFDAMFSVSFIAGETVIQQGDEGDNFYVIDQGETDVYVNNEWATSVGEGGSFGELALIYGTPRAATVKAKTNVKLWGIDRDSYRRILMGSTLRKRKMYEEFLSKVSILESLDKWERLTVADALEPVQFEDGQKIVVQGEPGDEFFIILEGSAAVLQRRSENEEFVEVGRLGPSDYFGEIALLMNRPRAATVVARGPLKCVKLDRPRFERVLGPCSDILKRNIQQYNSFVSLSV
inactive: [1] -0.067 | [2] 0.105 | [3] 0.121 | [4] 0.007 | [5] 0.366 | [6] 0.14 | [7] 0.13 | [8] 0.005 | [9] 0.073 | [10] -0.069 | [11] 0.079 | [12] 0.042 | [13] 0.046 | [14] -0.045 | [15] -0.075 | [16] 0.131 | [17] 0.046 | [18] -0.132 | [19] 0 | [20] 0.206

PPOX (UniProt P50336)
Sequence of UniProt P50336 (P50336 whole entry, looked up): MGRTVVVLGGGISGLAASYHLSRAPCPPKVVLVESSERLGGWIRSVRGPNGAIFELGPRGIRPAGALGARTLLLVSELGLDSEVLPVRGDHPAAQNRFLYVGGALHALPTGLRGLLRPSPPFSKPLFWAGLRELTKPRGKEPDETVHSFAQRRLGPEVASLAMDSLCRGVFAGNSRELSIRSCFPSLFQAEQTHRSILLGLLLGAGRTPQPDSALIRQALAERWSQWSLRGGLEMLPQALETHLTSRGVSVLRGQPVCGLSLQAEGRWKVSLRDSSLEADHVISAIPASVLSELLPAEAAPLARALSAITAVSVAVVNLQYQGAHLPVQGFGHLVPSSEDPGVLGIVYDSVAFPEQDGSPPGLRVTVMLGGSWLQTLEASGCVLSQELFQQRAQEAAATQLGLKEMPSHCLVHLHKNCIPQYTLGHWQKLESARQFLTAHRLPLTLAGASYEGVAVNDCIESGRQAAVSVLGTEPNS
active: [5] 0.534 | [14] 0.574
inactive: [1] -0.087 | [2] 0.02 | [3] -0.049 | [4] -0.045 | [6] -0.07 | [7] -0.059 | [8] 0.274 | [9] -0.018 | [10] -0.01 | [11] 0.324 | [12] -0.226 | [13] 0.352 | [15] 0.033 | [16] -0.178 | [17] 0.116 | [18] 0.021 | [19] 0.471 | [20] 0.475
